Drawing on article PMC7819943, “Rice protein-binding microarrays: a tool to detect cis-acting elements near promoter regions in rice”, this text covers binding signal for 42 sequences.

In all, about 35,000 sequences were measured (“fluorescence intensity (a.u.)”: median about 10,000, highest 2% from about 52,000 on). Only a selection was taken, and the highest values are over-represented in it overall.

For the assay, the target named is T1, OsWOX13 (Oryza sativa, UniProt Q5QMM3 1-267).
T1 sequence: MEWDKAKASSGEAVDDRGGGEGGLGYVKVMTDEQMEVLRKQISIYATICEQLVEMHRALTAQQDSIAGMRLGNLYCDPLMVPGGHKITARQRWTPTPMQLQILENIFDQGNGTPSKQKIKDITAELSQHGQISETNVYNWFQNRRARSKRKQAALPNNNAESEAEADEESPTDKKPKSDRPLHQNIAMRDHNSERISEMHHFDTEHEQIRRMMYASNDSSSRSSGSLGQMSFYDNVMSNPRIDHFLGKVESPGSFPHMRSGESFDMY
As to the kind of experiment: protein-binding microarray (RPBM); PBS, 2% BSA, 51.3 ng/ul salmon testes DNA, 50 uM zinc acetate, 200 nM TF, 25 C, 1 h; high values mean tight binding. As to conditions: protein: recombinant; tags: N-terminal polyhistidine and DsRed monomer fusion (pET32a); label: CyDye5-dUTP incorporated in the synthesized complementary strand; 3' TTTTT single-stranded linker to array surface; dsDNA, one strand shown. In short, it runs like this: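 An Axon 4000B scanner gave the binding signal as per-feature fluorescence intensity in arbitrary units. This followed washing of a custom Agilent array that had been incubated for 1 h at 25 °C with 200 nM protein in PBS, 2% BSA, salmon testes DNA and 50 µM zinc acetate. The proteins were transcription factors fused at the N-terminus to polyhistidine and DsRed, expressed in E. coli BL21-CodonPlus and purified on Ni–NTA.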
As for “TTAATTATTTTGCTGACATGATTTGTTTTCATTTCGTTGACGGAGTCACCTAGTGCAG”, the binding signal is 24100 fluorescence intensity (a.u.). For “CTATATAAAACTGATTGATTCATATTACTACGACGTTTTACGGAGTCACCTAGTGCAG” the value was 6690 fluorescence intensity (a.u.); for “GTTAATTTTGTCGAGTTAATTGGATCTTTGCTTTGATGGGCGGAGTCACCTAGTGCAG”, 57600 fluorescence intensity (a.u.); for “GCTTAATTGAAGGAGCCATGGCAGCTGTCCTCTCCCGCCGCGGAGTCACCTAGTGCAG”, 53200 fluorescence intensity (a.u.). As for “ACTAATTATAAATCAGAACGATTTATTAACTACTCAATAACGGAGTCACCTAGTGCAG”, the binding signal is 24400 fluorescence intensity (a.u.).

As for “CATAATTGGTAAATTTGCGGGTTCAATTCCTGCTGGATGCCGGAGTCACCTAGTGCAG”, the binding signal was 59500 fluorescence intensity (a.u.).

Turning to “CCGTGCTGCATGATTGACCAAACAGACCATGTTGGTTTTGCGGAGTCACCTAGTGCAG”, the binding signal is 29000 fluorescence intensity (a.u.).

Consider “TTCTAATTAGATTTGATAAAGTACTAATATTCATTTTGGTCGGAGTCACCTAGTGCAG”, for which the binding signal is 63100 fluorescence intensity (a.u.).

With “GATGATAAATTAAGTCACAATAAATAAATAATAATAATATCGGAGTCACCTAGTGCAG”, the binding signal is 5820 fluorescence intensity (a.u.). Turning to “TTTATCAAATTATCGTTTGTGTACTCTAGCTGGTCCTGGACGGAGTCACCTAGTGCAG”, the binding signal is 3870 fluorescence intensity (a.u.). Turning to “TGCATTGATTTGGTATAATTGACCATGCTTTGCGATGCAACGGAGTCACCTAGTGCAG”, the binding signal was 57700 fluorescence intensity (a.u.). Consider “ATTATTGAACGAATGATTATCGTAGATTATACATCTAGCCCGGAGTCACCTAGTGCAG”, for which the binding signal is 28400 fluorescence intensity (a.u.).

“AAAGTGACTGAATTTTAAGTCATCGGAAATTTACACGCTCCGGAGTCACCTAGTGCAG”: the binding signal is 15400 fluorescence intensity (a.u.). The value for “AAGCAATATAATTGTTTCTCTAATTAGGAGTTATACATGTCGGAGTCACCTAGTGCAG” was 19000 fluorescence intensity (a.u.); that for “AACAGTTCTGCTGAACCTCTTTTGCCTGCCCAAATCAAAACGGAGTCACCTAGTGCAG” was 7650 fluorescence intensity (a.u.); that for “GCCTAATTAGTCCATGATTAGCTATAAGTGCTACAATAACCGGAGTCACCTAGTGCAG” was 28100 fluorescence intensity (a.u.). “AGGTTGCAATCATTGGCCAGACGTTGCATGTCGTTGTTGACGGAGTCACCTAGTGCAG”: the binding signal is 13700 fluorescence intensity (a.u.). Turning to “ATACTTAATTAATGATACGATAATTGAATTTATTCTCTCCCGGAGTCACCTAGTGCAG”, the binding signal is 49900 fluorescence intensity (a.u.). As to “ACATGATAGACTAATGAGTAGATTGTTGTCCTAATTAGCTCGGAGTCACCTAGTGCAG”, the binding signal is 54100 fluorescence intensity (a.u.). For “ATGATTGATCGATCATCAAGCTAAAGATAATGCTATGCAACGGAGTCACCTAGTGCAG” the value was 55100 fluorescence intensity (a.u.); for “GAGATAGAGATAATAGAAAGATTAAACAAGATTCGATAGACGGAGTCACCTAGTGCAG”, 3590 fluorescence intensity (a.u.); for “CTTTAATTTCTTCTTCTTTTCCACATATAATAATAATATACGGAGTCACCTAGTGCAG”, 4030 fluorescence intensity (a.u.). With “GTGTTGTGATTCAATTAATTTGGCAGACACCAATTTGCTGCGGAGTCACCTAGTGCAG”, the binding signal was 23200 fluorescence intensity (a.u.).

Regarding “TTTAGACAGTAATTAAAGTCGAATTACATTGCATTGTTCGCGGAGTCACCTAGTGCAG”, the binding signal was 40300 fluorescence intensity (a.u.). In the case of “TTCAATTTGATTTTGATTTTAGGTGAATCTATAGATATCACGGAGTCACCTAGTGCAG”, the binding signal is 9990 fluorescence intensity (a.u.). In the case of “TATCAAATTTATCCATTTGTTAATGTTGTAATAATTAAAACGGAGTCACCTAGTGCAG”, the binding signal is 6890 fluorescence intensity (a.u.). Take “ACTAGTTAATCACGATTGATGGAAGCGGTTGATTGAATGACGGAGTCACCTAGTGCAG”: the binding signal is 51400 fluorescence intensity (a.u.). “TTGATGTGCAATAATTAACGAGAGAAGAGTTTTCCCATAGCGGAGTCACCTAGTGCAG”: the binding signal was 10300 fluorescence intensity (a.u.). Take “TCCATAATTAGCGGCTGATTACTGTAGCATCACTGTAGCACGGAGTCACCTAGTGCAG”: the binding signal was 31200 fluorescence intensity (a.u.). On to “ATCTTAATTTACCTTTCACTGCATCTAATATGTCACTTTGCGGAGTCACCTAGTGCAG”, for which the binding signal was 20700 fluorescence intensity (a.u.). Consider “TTATTAATTTGTAATAGGTGTATTTCGGTCTTATTAAACTCGGAGTCACCTAGTGCAG”, for which the binding signal was 19600 fluorescence intensity (a.u.). “GTCTAATTAGTCCATGATTAATTAGCCATAAGTTCTACAGCGGAGTCACCTAGTGCAG”: the binding signal is 53100 fluorescence intensity (a.u.). As to “TATTTTGGACCCATGATAGATTGATTTAGAACATGCGGAGCGGAGTCACCTAGTGCAG”, the binding signal is 11400 fluorescence intensity (a.u.).

Regarding “GCATAGATTATTATGCAGAAAGTTCATGTATATGACCAGCCGGAGTCACCTAGTGCAG”, the binding signal was 6640 fluorescence intensity (a.u.).

With “CCACTTTTAGATTTGACAATTAACTATTTGTCACTTTTAGCGGAGTCACCTAGTGCAG”, the binding signal was 23600 fluorescence intensity (a.u.). As for “CTGATGATTCACCCATGATCGATTGCTCGATCCGTTTAAGCGGAGTCACCTAGTGCAG”, the binding signal is 3710 fluorescence intensity (a.u.).

Consider “ACCCTTTCAATCATCCTCCTCCAGCAGAGCAAGCAGCCAACGGAGTCACCTAGTGCAG”, for which the binding signal is 11000 fluorescence intensity (a.u.). Turning to “GCATGTTGATTATACCAGTAAGTTTCACGCACGCACACCGCGGAGTCACCTAGTGCAG”, the binding signal was 13000 fluorescence intensity (a.u.). Take “AAAATAAATTGACAACATTCGTACAATATATATAAATATCCGGAGTCACCTAGTGCAG”: the binding signal is 25900 fluorescence intensity (a.u.).

Turning to “CCATATAATTATGCTTGTTATTATGTGACAAAGAGCGGGTCGGAGTCACCTAGTGCAG”, the binding signal was 25400 fluorescence intensity (a.u.). Take “TTTCGTGATAATTTTGTGTGCAATCACAACAATTTGAAATCGGAGTCACCTAGTGCAG”: the binding signal was 6180 fluorescence intensity (a.u.).

As for “TGCTTGCTTGCTTGGTTTGATTGGTGGAGGTGGGAGGAGTCGGAGTCACCTAGTGCAG”, the binding signal was 3920 fluorescence intensity (a.u.).
